# ± gives the standard deviation.
# Tested on: OVCAR-3-derived ovarian cancer stem-like cells (spheroids)
# Assay: cell growth relative to untreated control; higher = more growth (less inhibition)
# Conditions: 2.29 µM; 96 h
# Outline: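 Stem-like cells derived from OVCAR-3 spheroids were dissociated with trypsin and seeded at 50,000 cells/mL in stem cell medium in ultra-low attachment 96-well plates, then preincubated for 24 h. Each compound was added at 2.29 uM to 4 replicate wells and left for 96 h at 37°C, 5% CO2. Viability came from TOX8 resazurin fluorescence (ex 560/em 590 nm) read after 4 h. Percent growth was expressed relative to untreated wells, after blank subtraction and removal of outliers by the Grubbs test.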
row,Compound,cell growth [%]
1,Cc1ccc(NC(=O)c2cc3ccccc3c(N=Nc3ccccc3O)c2O)c(C)c1,75.2 ± 20
2,O=C1c2ccccc2C(=O)c2c(O)c(O)cc(O)c21,25.5 ± 6.6
3,CCCCCCCCCCSCC(CO)NC(=O)/C=C/c1c(C)[nH]c(=O)[nH]c1=O (stereo not given),107 ± 23
4,CN1CCN(CCCN2c3ccccc3Sc3ccc(C(F)(F)F)cc32)CC1,79.1 ± 24
5,CC1=C(C(=O)NCc2ccccc2)C(c2ccccc2O)C(C(=O)NCc2ccccc2)=C(C)N1,76.9 ± 12
6,CC(=O)OC[C@H]1O[C@@H](NC(=O)N(CCCl)N=O)[C@H](OC(C)=O)[C@@H](OC(C)=O)[C@@H]1OC(C)=O,115 ± 15
7,N#CC(C#N)=Cc1ccc(Oc2ccccc2)cc1,86.2 ± 51
8,COC(=O)C1(C)CCCC2(C)C3CCC4CC3(C=C4CO)CCC12 (stereo not given),95.7 ± 14
9,COc1cc(O)c(Cc2ccccc2O)c(O)c1C(=O)CCc1ccccc1,86.8 ± 30
10,O=C(Nc1ccccc1-c1nn(C(=S)Nc2ccccc2)c(=S)n(C(=S)Nc2ccccc2)c1=O)C(F)(F)F,84.8 ± 15
11,Cc1ccccc1NC(=O)C(=O)C(C(=O)c1ccccc1F)C1OC(=O)c2ccccc21 (stereo not given),94.9 ± 13
12,CCCCCCCCCCNCCSSCc1ccc(Cl)cc1,126 ± 23
13,COC(=O)c1ccccc1OCc1cc(=O)oc2ccc(C)cc12,115 ± 20
14,COc1cc(OC)c2c(C)cc(=O)oc2c1,108 ± 32
15,C=CCOC1OC(CO[Si](C)(C)C(C)(C)C)C(OCc2ccccc2)C(OCc2ccccc2)C1OCc1ccccc1 (stereo not given),116 ± 18
16,CC(Cc1ccccc1)NC1=NCCO1 (stereo not given),88.1 ± 13
17,CCN(CC)Cc1cc(N=Nc2c(O)ccc3c(N=Nc4ccc(O)c(CN(CC)CC)c4)c(O)ccc23)ccc1O,70.5 ± 21
18,O=c1[nH]c(=O)n(C2CCCO2)cc1F (stereo not given),24.9 ± 6.8
19,Oc1[nH]c2ccccc2c1N=Nc1nc(-c2ccc(Br)cc2)cs1,81.5 ± 29
20,CC1=C(O)c2ccccc2C(=O)C1=O,91.9 ± 56
21,Cc1ccc(S(=O)(=O)N2CCSCCSCCSCCSCC2)cc1,92.2 ± 26
22,BrC(/C=N/Nc1nnc(-c2ccccc2)c(-c2ccccc2)n1)C(Br)c1ccccc1 (stereo not given),93.9 ± 17
23,C=C1C(=O)OC2C1CC1OC2C(C)CCC/C(C)=C\CCC1(C)O (stereo not given),115 ± 10
24,CCOc1cccc(/C=N/N=C2\C(=O)Nc3c(Cl)cc(Cl)cc32)c1O,85.4 ± 13
25,Nc1nc2c(ncn2[C@@H]2O[C@H](CO)[C@@H](O)[C@H]2O)c(=O)[nH]1,107 ± 11

# Source: the supplement of paper PMC3484114
